Drawing on PubChem BioAssay (NCI), this text covers growth inhibition for 39 compounds.

The structures appear in SMILES notation. Compounds without any hit were thinned out: in the full panel of roughly 79,000, 15% have a hit. Values without a mark were called inactive. The source made the active and inactive calls. Rule as the data show it: active = growth inhibition above about 70%; inactive = the rest.

The first experiment can be described thus: NCI Yeast Anticancer Drug Screen. Data for the cln2 rad14 strain (AID 165).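 Also: 0% = growth equal to vehicle treated cultures.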 The note with it: S. cerevisiae cln2 rad14 strain, at 50.0 µM, hits give high values. Summed up: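 The screen exposed genetically defined yeast (cln2 rad14) to test compounds and scored growth inhibition relative to vehicle-treated controls.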
On to `Nc1cccnc1`, for which the growth inhibition is -1.55%.

Take `CCC1C2Cc3ccc(O)cc3C1(CC)CCN2C` (stereo not drawn): the growth inhibition is -1.65%.

For `CC(=O)Nc1cc(Cl)c([N+](=O)[O-])cc1C`, the growth inhibition was -79.1%.

On to `O=[As](c1ccccc1)(c1ccccc1)c1ccc(Br)cc1`, for which the growth inhibition was 5.1%.

In the case of `CCC(CCl)NC(CC(C)C)CC(C)C` (stereo not drawn), the growth inhibition was -10.5%.

Consider `NC(=O)C[CH2][Sn]([Cl])([Cl])[CH2]CC(N)=O`, for which the growth inhibition is 5.3%.

Consider `O=C(CCSCCC(=O)N/N=C/c1ccc(N(CCCl)CCCl)cc1)N/N=C\c1ccc(N(CCCl)CCCl)cc1`, for which the growth inhibition is -6.4%.

For the compound `OCCN=Cc1c[nH]c2ccccc12`, the growth inhibition is 3.85%.

`COc1ccc(CCN)c(OC)c1`: the growth inhibition is -13.1%.

As for `NP(=O)(Oc1cccc2c(OP(N)(=O)N(CCCl)CCCl)cccc12)N(CCCl)CCCl` (stereo not drawn), the growth inhibition was -29.7%.

Turning to `CCCC[C@@H]1CCN2C[C@@H](O)[C@@H](O)[C@@H]2[C@H]1O`, the growth inhibition was 11.7%.

As for `Nc1ccc(C(=O)O)c([As](O)O)c1`, the growth inhibition is 4.35%.

On to `c1cc(C2N3CCCN2CC3)ccn1` (stereo not drawn), for which the growth inhibition is -19.9%.

For the compound `CCN(CC)C(=S)Cl`, the growth inhibition is -2.15%.

In the case of `COC(=O)C1c2cc(OC)c(OC)cc2C(=O)N2CCc3cc4c(cc3C12)OCO4` (stereo not drawn), the growth inhibition was 12.1%.

For the compound `ClCCN(CCCl)c1ccc2c(c1)Cc1cc(Br)ccc1-2`, the growth inhibition was 30.8%.

Consider `COc1cccc2c1C(=O)c1c(O)c3c(c(O)c1C2=O)C[C@@](O)(C(=O)CO)C[C@@H]3OC1CC(N2CCOCC2C#N)C(O)C(C)O1` (stereo partly drawn), for which the growth inhibition is 89.8% (active).

On to `CCC(=O)[O-].CCC(=O)[O-].N.N.N.N.[Co+3].[O-][Cl+3]([O-])([O-])[O-]`, for which the growth inhibition was 17.9%.

Regarding `O=C(Cl)c1ccc[nH]1`, the growth inhibition is 21.1%.

On to `COc1ccc(C(=O)/C=C/c2ccccc2)cc1`, for which the growth inhibition was 2.45%.

For the compound `CN1CN(c2ccccc2)C2(CCN(CCCCCCF)CC2)C1=O`, the growth inhibition is -0.15%.

As to `CC(=O)OC1CCC2(C)C(CCC3C2CCC2(C)C(c4ccc(=O)oc4)C(OC(C)=O)CC32O)C1` (stereo not drawn), the growth inhibition was 4.5%.

Consider `ClCCN(CCCl)c1ncnc2c1ncn2Cc1ccccc1`, for which the growth inhibition is -12.6%.

Consider `OC1(c2ccccc2)C2CCN(CC2)C1CN1CCOCC1` (stereo not drawn), for which the growth inhibition was 4.05%.

With `Fc1ccc(N=C=S)cc1`, the growth inhibition is -9.8%.

On to `CCC[CH2][Sn]([CH2]CCC)([CH2]CCC)[CH2]CCNCCCN(C)C`, for which the growth inhibition is 99% (active).

Regarding `CCC(Cl)COP(=O)(OCC(Cl)CC)C(CC)OP(=S)(OCC(Cl)CC)OCC(Cl)CC` (stereo not drawn), the growth inhibition is 94.8% (active).

Turning to `NP(=O)(OCCC(OCc1ccccc1)OCc1ccccc1)N(CCCl)CCCl` (stereo not drawn), the growth inhibition was 48.5%.

Take `C[Si](C)(C)CN(N=O)C(N)=O`: the growth inhibition is -25.2%.

Regarding `Cc1cc(C(C)(C)C)ccc1O`, the growth inhibition is 4.6%.

As for `Cc1ncc(CNC(=O)N(CCCl)N=O)c(N)n1`, the growth inhibition is -10.2%.

For the compound `COc1ccc(Oc2cc3c(cc2OC)CCN(C)C3)cc1`, the growth inhibition was -0.6%.

For `O=C(C[n+]1ccccc1)C1CCCC2CC3CCCCC3CC21` (stereo not drawn), the growth inhibition is 13.8%.

As for `CC(=O)[CH-]C(C)=O.CC(=O)[CH-]C(C)=O.CC(=O)[CH-]C(C)=O.[Cl-].[Hf+4]`, the growth inhibition is 21.4%.

`O=C(NCC(O)CO)c1c([N+](=O)[O-])ccc(N(CCCl)CCCl)c1[N+](=O)[O-]` (stereo not drawn): the growth inhibition was 1.45%.

Take `N=C(N)n1cc(/C=N/N=C(N)N)cn1`: the growth inhibition was 0.1%.

Regarding `CCCCC(C(=O)NN)P(=O)(OCC)OCC` (stereo not drawn), the growth inhibition was -14.7%.

Regarding `OCCSCSCCO`, the growth inhibition is 10.2%.

Take `CCC[P+](CCC)(CCC)CCCCCCCCCC[P+](CCC)(CCC)CCC`: the growth inhibition is -21.2%.

The next experiment can be described thus: NCI Yeast Anticancer Drug Screen. Data for the bub3 strain (AID 167). The settings on record: S. cerevisiae bub3 mutant strain, at 50.0 µM, hits give high values. A digest of the protocol:
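Compounds were applied to a genetically altered yeast strain carrying a cell-cycle control defect. Growth inhibition was scored against vehicle-treated controls.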
For the compound `Nc1cccnc1`, the growth inhibition was -23.6%.

As to `CCC1C2Cc3ccc(O)cc3C1(CC)CCN2C` (stereo not drawn), the growth inhibition was -77.2%.

With `CC(=O)Nc1cc(Cl)c([N+](=O)[O-])cc1C`, the growth inhibition was 0.75%.

On to `O=[As](c1ccccc1)(c1ccccc1)c1ccc(Br)cc1`, for which the growth inhibition is 6.2%.

On to `CCC(CCl)NC(CC(C)C)CC(C)C` (stereo not drawn), for which the growth inhibition is -4.7%.

`NC(=O)C[CH2][Sn]([Cl])([Cl])[CH2]CC(N)=O`: the growth inhibition was 7.9%.

For `O=C(CCSCCC(=O)N/N=C/c1ccc(N(CCCl)CCCl)cc1)N/N=C\c1ccc(N(CCCl)CCCl)cc1`, the growth inhibition was -9.45%.

As to `OCCN=Cc1c[nH]c2ccccc12`, the growth inhibition was -42.5%.

For `COc1ccc(CCN)c(OC)c1`, the growth inhibition was -8.25%.

For `NP(=O)(Oc1cccc2c(OP(N)(=O)N(CCCl)CCCl)cccc12)N(CCCl)CCCl` (stereo not drawn), the growth inhibition was -3.25%.

In the case of `CCCC[C@@H]1CCN2C[C@@H](O)[C@@H](O)[C@@H]2[C@H]1O`, the growth inhibition is 12.2%.

As to `Nc1ccc(C(=O)O)c([As](O)O)c1`, the growth inhibition is -4.3%.

Regarding `c1cc(C2N3CCCN2CC3)ccn1` (stereo not drawn), the growth inhibition was -2.35%.

`CCN(CC)C(=S)Cl`: the growth inhibition is 19.1%.

On to `COC(=O)C1c2cc(OC)c(OC)cc2C(=O)N2CCc3cc4c(cc3C12)OCO4` (stereo not drawn), for which the growth inhibition is -3.3%.

Turning to `ClCCN(CCCl)c1ccc2c(c1)Cc1cc(Br)ccc1-2`, the growth inhibition was 2.6%.

In the case of `COc1cccc2c1C(=O)c1c(O)c3c(c(O)c1C2=O)C[C@@](O)(C(=O)CO)C[C@@H]3OC1CC(N2CCOCC2C#N)C(O)C(C)O1` (stereo partly drawn), the growth inhibition was 90.5% (active).

As for `CCC(=O)[O-].CCC(=O)[O-].N.N.N.N.[Co+3].[O-][Cl+3]([O-])([O-])[O-]`, the growth inhibition is 2.05%.

Take `O=C(Cl)c1ccc[nH]1`: the growth inhibition was -25.6%.

As for `COc1ccc(C(=O)/C=C/c2ccccc2)cc1`, the growth inhibition is 42.4%.

Regarding `CN1CN(c2ccccc2)C2(CCN(CCCCCCF)CC2)C1=O`, the growth inhibition is -5.95%.

For the compound `CC(=O)OC1CCC2(C)C(CCC3C2CCC2(C)C(c4ccc(=O)oc4)C(OC(C)=O)CC32O)C1` (stereo not drawn), the growth inhibition is -4.45%.

For the compound `ClCCN(CCCl)c1ncnc2c1ncn2Cc1ccccc1`, the growth inhibition is -1.95%.

Take `OC1(c2ccccc2)C2CCN(CC2)C1CN1CCOCC1` (stereo not drawn): the growth inhibition is 13.3%.

On to `Fc1ccc(N=C=S)cc1`, for which the growth inhibition was -6.2%.

As to `CCC[CH2][Sn]([CH2]CCC)([CH2]CCC)[CH2]CCNCCCN(C)C`, the growth inhibition is 98.8% (active).

Consider `CCC(Cl)COP(=O)(OCC(Cl)CC)C(CC)OP(=S)(OCC(Cl)CC)OCC(Cl)CC` (stereo not drawn), for which the growth inhibition is 57.5%.

With `NP(=O)(OCCC(OCc1ccccc1)OCc1ccccc1)N(CCCl)CCCl` (stereo not drawn), the growth inhibition was 6.2%.

On to `C[Si](C)(C)CN(N=O)C(N)=O`, for which the growth inhibition is 3.95%.

For the compound `Cc1cc(C(C)(C)C)ccc1O`, the growth inhibition is 28.2%.

Take `Cc1ncc(CNC(=O)N(CCCl)N=O)c(N)n1`: the growth inhibition is -4.2%.

For the compound `COc1ccc(Oc2cc3c(cc2OC)CCN(C)C3)cc1`, the growth inhibition was -22.9%.

Consider `O=C(C[n+]1ccccc1)C1CCCC2CC3CCCCC3CC21` (stereo not drawn), for which the growth inhibition is 22.1%.

Consider `CC(=O)[CH-]C(C)=O.CC(=O)[CH-]C(C)=O.CC(=O)[CH-]C(C)=O.[Cl-].[Hf+4]`, for which the growth inhibition was -9.75%.

Regarding `O=C(NCC(O)CO)c1c([N+](=O)[O-])ccc(N(CCCl)CCCl)c1[N+](=O)[O-]` (stereo not drawn), the growth inhibition is -19.1%.

On to `N=C(N)n1cc(/C=N/N=C(N)N)cn1`, for which the growth inhibition was -8.3%.

Turning to `CCCCC(C(=O)NN)P(=O)(OCC)OCC` (stereo not drawn), the growth inhibition was -1.95%.

For `OCCSCSCCO`, the growth inhibition was -2.8%.

As to `CCC[P+](CCC)(CCC)CCCCCCCCCC[P+](CCC)(CCC)CCC`, the growth inhibition is -1.15%.
